Measurements: PMC5540273 (PLoS ONE, 2017)

How the values were obtained:
Conditions in all cases: concentration: 1 μM, replicates: in singlicate; n = 1
[1] = system: EPHB3
[2] = system: EPHB4
[3] = system: EPHB6
[4] = system: ERBB2
[5] = system: ERBB3
[6] = system: ERBB4
[7] = system: T1, ERK1
T1 construct: gene MAPK3

[8] = system: T2, ERK2
T2 construct: gene MAPK1

[9] = system: T3, ERK3
T3 construct: gene MAPK6

[10] = system: T4, ERK4
T4 construct: gene MAPK4
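Also: KINOMEscan kinase panel screen.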

| SMILES | %Inh [1] [%] | %Inh [2] [%] | %Inh [3] [%] | %Inh [4] [%] | %Inh [5] [%] | %Inh [6] [%] | %Inh [7] [%] | %Inh [8] [%] | %Inh [9] [%] | %Inh [10] [%] |
| --- | --- | --- | --- | --- | --- | --- | --- | --- | --- | --- |
| Cn1c(=O)c(F)c(Nc2ccc(I)cc2F)c2c(=O)n(OC[C@H](O)CO)cnc21 | 17 | 32 | 0 | 0 | 41 | 3 | 0 | 8 | 9 | 7 |
| COC(=O)c1c(-c2ccccc2)c2cc(C)ccc2c(=O)n1Cc1ccccc1 | 45 | 1 | 0 | 5 | 0 | 0 | 0 | 9 | 0 | 0 |
| Nc1nccc2scc(-c3ccc4c(c3)CCN4C(=O)Cc3ccccc3)c12 [GSK2576924] | 4 | 22 | 88 | 31 | 0 | 8 | 0 | 0 | 0 | 33 |
| OCCCNc1nccc(-c2c(-c3cccc(C(F)(F)F)c3)nn3cc(C(F)(F)F)ccc23)n1 [GW630813] | 0 | 10 | 0 | 19 | 12 | 40 | 0 | 0 | 0 | 0 |
| COc1cc2nccc(Nc3ccc(OCc4ccc(NC(C)=O)cc4)cc3)c2cc1OC.Cl [GW440135] | 32 | 19 | 19 | 31 | 40 | 9 | 0 | 0 | 5 | 0 |
| O=C(NCc1cccs1)c1cc(C(=O)c2c(Cl)cccc2Cl)c[nH]1 [GW823670] | 0 | 0 | 0 | 0 | 0 | 20 | 0 | 5 | 0 | 0 |
| Cc1ccc(Oc2ccc(Nc3ncnc4cc[nH]c34)cc2C)cn1 | 26 | 28 | 53 | 100 | 24 | 29 | 0 | 26 | 0 | 7 |
| COc1cccc(C2=C(Nc3cccc(C(=O)O)c3)C(=O)NC2=O)c1 [SB-390770] | 8 | 7 | 21 | 6 | 16 | 0 | 0 | 0 | 2 | 0 |
| COc1cc(OC)cc(-c2cc3cnc(N)nc3nc2NC(=O)NC(C)(C)C)c1 | 0 | 0 | 24 | 4 | 0 | 4 | 0 | 0 | 0 | 4 |
| COc1cccc(-n2cnc3c(N)ncnc32)c1 [SKF-97416] | 0 | 0 | 28 | 31 | 46 | 1 | 0 | 0 | 5 | 0 |
| CN1C(=O)C(Nc2cc(Cl)c(O)c(Cl)c2)=C(c2ccc(Cl)cc2)C1=O [SB-404321] | 0 | 0 | 0 | 24 | 0 | 0 | 0 | 9 | 0 | 0 |
| Cc1cccc(-c2cc(-c3c[nH]nc3-c3ccccn3)ccn2)c1 [GW679395] | 25 | 22 | 74 | 19 | 0 | 36 | 0 | 0 | 0 | 19 |
| Cl.NS(=O)(=O)c1cccc(Nc2cc(-c3ccc(F)cc3)n[nH]2)c1 [GW824645] | 0 | 0 | 0 | 4 | 17 | 0 | 0 | 0 | 0 | 0 |
| CCC(=O)c1c(-c2ccccc2)c2cc(Cl)ccc2c(=O)n1Cc1ccc(C(=O)O)cc1 | 5 | 0 | 0 | 16 | 0 | 0 | 0 | 5 | 0 | 0 |
| Cc1ccc(-c2ccc3c(ccc4sc5c(c43)NC[C@@H](C)N=C5N(C)C)n2)cn1 | 0 | 0 | 15 | 8 | 0 | 3 | 0 | 0 | 1 | 14 |
| CCS(=O)(=O)c1ccc(OC)c(Nc2ncc(-c3ccc(F)cc3)o2)c1.Cl [GW591947] | 0 | 0 | 0 | 13 | 0 | 0 | 8 | 7 | 13 | 21 |
| COc1ccc(CNC(=O)NC2CCN(c3ccnc(Nc4ccc(F)cc4)n3)C2)cc1 (centres unmarked) [GSK1379706] | 6 | 16 | 30 | 41 | 47 | 2 | 6 | 14 | 14 | 0 |
| Cc1c(Cn2c(C)nn3c(=O)cc(N4CCO[C@H](C)C4)nc23)cccc1C(F)(F)F [GSK2373690] | 10 | 0 | 0 | 7 | 0 | 32 | 17 | 14 | 10 | 2 |

| SMILES | %Inh [1] [%] | %Inh [2] [%] | %Inh [3] [%] | %Inh [4] [%] | %Inh [5] [%] | %Inh [6] [%] | %Inh [7] [%] | %Inh [8] [%] | %Inh [9] [%] | %Inh [10] [%] |
| --- | --- | --- | --- | --- | --- | --- | --- | --- | --- | --- |
| COc1cc(Nc2ccnc3ccc(C(F)(F)F)cc23)cc(OC)c1OC [GW577382] | 14 | 20 | 49 | 16 | 30 | 23 | 0 | 5 | 0 | 1 |
| COc1ccc(-c2cc3c(C)nc(N)nc3n([C@H]3CC[C@H](OCCO)CC3)c2=O)cn1 | 16 | 5 | 4 | 13 | 0 | 0 | 0 | 14 | 0 | 16 |
| COc1cc2ncn(-c3cc(OCc4ccncc4)c(C(N)=O)s3)c2cc1OC [GSK336313] | 0 | 10 | 22 | 0 | 0 | 22 | 0 | 0 | 28 | 46 |
| Cc1ccccc1COc1cc(-n2cnc3cc(Cl)ccc32)sc1C(N)=O [GW813349] | 0 | 10 | 17 | 14 | 54 | 0 | 1 | 0 | 0 | 0 |
| CCCNC(=O)Nc1ccc(Oc2ncnc3ccn(C)c23)cc1 | 0 | 0 | 5 | 33 | 1 | 4 | 0 | 0 | 2 | 0 |
| COc1cc2nccc(Nc3cccc(Oc4ccccc4)c3)c2cc1OC.Cl [GW284543] | 0 | 0 | 79 | 24 | 66 | 31 | 18 | 0 | 0 | 10 |
| O=C1NC(=O)C(c2ccccc2)=C1Nc1cccc(O)c1 [SB-390534] | 0 | 0 | 0 | 0 | 0 | 3 | 0 | 0 | 0 | 0 |
| CCC(=O)c1c(-c2ccccc2)c2cc(Cl)ccc2c(=O)n1Cc1cc(S(C)(=O)=O)n(CCC(C)(C)O)n1 | 9 | 0 | 21 | 0 | 7 | 20 | 12 | 32 | 14 | 14 |
| CN(C)c1cc(-c2ccc3c(N)n[nH]c3c2)nc(N)n1 [GSK2219329] | 9 | 13 | 3 | 25 | 0 | 30 | 15 | 0 | 11 | 0 |
| COc1cccc(C2=C(N(C)c3ccccc3)C(=O)NC2=O)c1 [SB-334865] | 3 | 0 | 11 | 41 | 0 | 0 | 7 | 0 | 0 | 46 |
| COc1cc2ncn(-c3cc(OCc4ccncc4Br)c(C(N)=O)s3)c2cc1OC [GW854278] | 0 | 18 | 3 | 11 | 37 | 0 | 0 | 0 | 0 | 4 |
| CC(C)(C)c1ccc(C(=O)Nc2cn3cc(-c4ccccc4)ccc3n2)cc1 | 3 | 0 | 0 | 50 | 0 | 4 | 0 | 0 | 0 | 6 |
| CCn1c(-c2nonc2N)nc2ccccc21 [SB-693162/GW549034] | 0 | 0 | 45 | 0 | 4 | 0 | 0 | 10 | 0 | 0 |
| Nc1ncnc2c1ncn2-c1cccc2ccccc12 [SKF-97184] | 0 | 0 | 0 | 10 | 26 | 41 | 0 | 0 | 0 | 0 |
| O=C(Nc1n[nH]c2cc(-c3ccccc3F)ccc12)C1CC1 [SB-733371] | 0 | 5 | 0 | 0 | 0 | 18 | 0 | 0 | 0 | 0 |
| COc1cc(Nc2nccc(N3CCC(NC(=O)C4COc5ccccc5O4)C3)n2)cc(OC)c1OC (centres unmarked) [GSK1379761] | 0 | 7 | 93.9 | 50 | 37 | 30 | 0 | 0 | 5 | 15 |
| Nc1n[nH]c2nnc(-c3ccccc3)c(-c3ccccc3)c12 [GW554060] | 43 | 8 | 17 | 27 | 16 | 32 | 0 | 0 | 3 | 0 |
